Source: PubChem (National Center for Advancing Translational Sciences (NCATS))
Only some compounds are listed: those with a hit (about 17% of all), similar ones and a draw of the others.
TDP1 cell CPT: DT40-hTDP1 cell growth loss with CPT. chicken DT40 Tdp1-/-;hTDP1 cells + 20 nM CPT, ATP luminescence, 48 h. Potency, µM (titrated, usually from 46.2 µM), without a hit: top-dose activity change, negative = growth inhibition, actives largely listed as inhibitors. actives 12% (n = 420,000). AID 686979; also: % is scaled to controls: 0 for no effect and ±100 for the full control effect; nearly all actives have a fitted effect of over 55% in size
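Chicken DT40 Tdp1-/- cells stably complemented with human TDP1 were seeded at 400 cells/well in medium containing 20 nM camptothecin, exposed to pin-transferred compounds, and grown at 37 °C for at least 48 hr. Viability was read as ATP luminescence.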
TDP1 cell noCPT: qHTS for Inhibitors of human tyrosyl-DNA phosphodiesterase 1 (TDP1): qHTS in cells in absence of CPT; Potency, µM (titrated, usually from 46.2 µM), for inactives: top-dose activity change, negative = growth inhibition, usual class: inhibitors; DT40 Tdp1-/- hTDP1 cells, no CPT, ATP luminescence, 48 h; AID 686978, 2013; actives 15% (n = 420,000); also: % is scaled to controls: 0 for no effect and ±100 for the full control effect; nearly all actives have a fitted effect of over 55% in size
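Growth kinetics read by CellTiter-Glo luminescence after ≥48 hr at 37 °C. Cells: DT40 Tdp1-/- stably carrying human TDP1, 400 per well, compound exposure in the absence of CPT (DMSO vehicle).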
HepG2 tox: counter-screen for TGF-b inhibitors: cytotoxicity in HepG2 cells. actives 0.76% (n = 410,000). Potency, µM (top dose mostly 46.1 µM), for the others: top-dose activity change, negative = cytotoxicity, most hits filed as cytotoxic. HepG2 CAGA-GFP viability, ATP luminescence, 18 h. AID 588856
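HepG2 CAGA-GFP cells (1000/well, DMEM with 1% FBS) received compound, then TGF-beta at 500 pg/mL final, and were incubated 18 hours at 37 degrees C. Viability was read by CellTiter-Glo luminescence. Media-only wells were set as complete cell-killing and DMSO as no toxicity.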
HT1080NT lethal: kills 2HG-producing HT-1080-NT fibrosarcoma cells; HT-1080-NT fibrosarcoma viability, CellTiter-Glo ATP luminescence, 48 h; Potency, µM (titrated, usually from 46.1 µM), for the others: at the top dose activity, negative = less viability, usual class: cytotoxic; actives 1.6% (n = 360,000); AID 686970;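 also: NT is the 2HG producing partner of a matched IDH1 knockdown line; 0% = DMSO-treated cells and -100% = media-only wells without cells; nearly all actives have a fitted effect of over 55% in size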
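Viability of the 2HG-overproducing fibrosarcoma line after 48 hours of compound exposure at 37 degrees C was determined by luminescence with CellTiter-Glo, and concentration-effect curves were then fitted and categorized.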
TGFb SMAD3 inh: TGF-b pathway inhibition | HepG2 CAGA-GFP TGF-b/SMAD3 reporter, GFP fluorescence, 18 h; TGF-beta stimulated, 500 pg/mL final | Potency, µM (highest dose often 46.1 µM), inactives show at the top dose activity, negative = inhibition, actives largely listed as inhibitors | actives 1.2% (n = 410,000); also: % is scaled to controls: 0 for no effect and ±100 for the full control effect; nearly all actives have a fitted effect of over 65% in size
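HEPG2 CAGA-GFP, 1000 cells/well; 2 h settle, 37 C; cpd via pin tool; TGF-b 500 pg/mL final; 18 h, 37 C; GFP imaging ex488/em500-530; %Activity normalised to -TGF-b and +DMSO controls; CRC fit, curve class.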
HT1080 IDH1KD tx: toxicity to HT-1080 IDH1 knockdown cells (counter line). HT-1080 IDH1 knockdown viability, ATP luminescence, 48 h. Potency, µM (top dose mostly 46.1 µM), without a hit: at the top dose activity, negative = toxicity, most hits filed as cytotoxic. actives 2% (n = 360,000). AID 686971;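 also: 0% = DMSO wells and -100% = cell-free medium wells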
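Viability of IDH1-knockdown HT-1080 fibrosarcoma cells was assessed by CellTiter-Glo after 48 h at 37 °C with titrated compound; concentration-effect curves were classified by fit quality and response size.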
* hit, by the source's call; ? = inconclusive; / = no result shown; [ ] = dose if it differs, or a comment. Calls follow the shape of the dose curve; as a rule, active = well fitted curve in the direction sought with a large enough effect; inconclusive = small, poorly fitted or top-dose-only effect, or another doubt; inactive = no such curve, though single readings can be large; an effect the other way counts as inactive or inconclusive. Potency is read from the fitted curve at half-maximal effect.

SMILES	TDP1 cell CPT	TDP1 cell noCPT	HepG2 tox	HT1080NT lethal	TGFb SMAD3 inh	HT1080 IDH1KD tx
CC(C)(C)OC(=O)[C@H](CCCCN)NC(=O)c1[nH]cnc1C(=O)N[C@@H](Cc1ccccc1)C(=O)OCc1ccccc1	?	-22.3%	-50.4%	5.9%	?	6.9%
N=C1C(c2nc3ccccc3[nH]2)=C(O)CN1c1ccccc1	?	23.1µM*	-4.7%	-8.2%	?	-27.7%
COc1ccc(N(Cc2cccs2)C(=O)COc2cccc(C)c2C)cc1	?	18.4µM*	-15.9%	/	?	/
Cc1cc(N2CCOCC2)n2nc(-c3cccc(F)c3)cc2n1	-21.3%	-8.7%	-13.8%	20.0%	-2.9%	10.9%
CC(C)N1C(=O)/C(=C/c2nc3ccccc3c(=O)n2-c2ccccc2)c2ccccc21	20.6µM*	23.1µM*	-10.9%	-28.8%	?	?
O=C(Nc1cccc(C(=O)N2CCN(c3ccccc3)CC2)c1)c1ccco1	-23.1%	-24.0%	-15.8%	1.5%	1.4%	19.0%
CCC(CO)Oc1cc(NCc2cccc(C)c2)c2ncn(C(C)C)c2c1 (stereo not drawn)	20.6µM*	?	-18.9%	9.4%	-8.3%	-3.0%
COc1cc(CNc2ncnc3c2ncn3[C@H]2CN(Cc3ccncc3)C[C@@H](CO)O2)cc(OC)c1OC	13µM*	13µM*	-6.2%	-2.6%	2.6%	-12.9%
CCn1c(=NC(=O)c2cccc(N3C(=O)CCC3=O)c2)sc2c(OC)ccc(OC)c21	-25.5%	18.4µM*	-9.9%	-2.6%	-7.9%	-0.3%
O=C(CN(c1ccc(Cl)c(C(F)(F)F)c1)S(=O)(=O)c1ccccc1)Nc1cccnc1	?	7.31µM*	-14.5%	/	11.2µM*	/
Cn1nnnc1SCC(=O)Nc1ccc(C(=O)N2CCN(Cc3ccccc3F)CC2)cc1	-19.3%	4.9%	3.9%	16.8%	2.4%	0.0%
OC(CN1CCOCC1)c1ccc(F)cc1 (stereo not drawn)	4.6%	-5.6%	1.5%	3.2%	1.9%	-3.0%
CC(C)Cn1c(N)c(C(=O)COC(=O)c2ccc(O)cc2O)c(=O)n(C)c1=O	?	25.9µM*	-18.5%	-2.0%	-38.8%	?
Cc1nc2sccn2c(=O)c1CCN1CCC(=C(c2ccccc2)c2ccc(F)cc2)CC1	13.3µM*	11.9µM*	/	/	/	/
CCC(=O)Nc1cccc(C(=O)c2ccc(C)c(C)c2)c1	-29.4%	20.6µM*	-19.2%	7.7%	-2.0%	-3.0%
Cc1ccccc1CSCC(=O)c1c(N)n(CC(C)C)c(=O)n(C)c1=O	?	23.1µM*	-3.9%	-0.3%	3.1%	-0.9%[9.24 µM]
O/N=C/c1ccccc1Oc1ccccc1	-11.8%	-22.6%	-29.4%	-8.4%	2.0%	-4.9%
OCCNc1ncnc2c1ncn2[C@H]1CN(Cc2ccc(-c3ccccc3)cc2)C[C@@H](CO)O1	?	?	-26.5%	-29.2%	-1.2%	-27.7%
CC(C)CNc1ncnc2c1ncn2[C@H]1CN(Cc2ccc(-c3ccccc3)cc2)C[C@@H](CO)O1	5.17µM*	4.11µM*	-26.2%	18.4µM*	?	?
COCCCNC(=O)c1cc(-c2cccnc2)nc2ccc(S(=O)(=O)N3CCC(C)CC3)cc12	-13.8%	0.0%	-9.6%	/	0.0%	/
CCCCCCn1c(=O)n2n(c1=O)C[C@]1(OC(=O)NCc3ccccc3F)CN(S(=O)(=O)c3ccc(C)cc3)C[C@]1(O)C2	?	14.6µM*	50.5%	?	?	?
Oc1ccc(/C=N/Nc2cc(N3CCOCC3)nc(N3CCOCC3)n2)cc1O	?	20.6µM*	-25.0%	-0.7%	-12.6%	-1.9%
O=C(O)CCSc1ccccn1	-3.8%	0.1%	-1.0%	2.4%	-0.1%	3.2%
O=C(NC1CCCCC1)c1c(O)nc2sccn2c1=O	?	?	-0.2%	-28.0%	7.8%	-12.1%
Cc1c(N(C)C)nc2ccccc2c1N	-12.6%	-24.6%	-18.5%	-6.2%	-24.0%	-28.7%
SMILES	TDP1 cell CPT	TDP1 cell noCPT	HepG2 tox	HT1080NT lethal	TGFb SMAD3 inh	HT1080 IDH1KD tx
COc1cccc(NC(=O)c2ccc3[nH]c(C)cc(=O)c3c2)c1	-16.0%	?	3.5%	/	?	/
COc1cccc(Nc2nc(-c3ccccc3O)nc3ccccc23)c1	?	?	-18.4%	-24.7%	21.5%	-27.5%
COCCN1CC(C(=O)N2CCC(Oc3ccccc3OC)CC2)CCC1=O (stereo not drawn)	9.8%	-9.6%	26.8%	0.3%	14.5%	-3.6%
COC(CC(=O)NNC(=S)Nc1ccccc1)OC	-2.2%	0.3%	-11.5%	13.9%	-7.7%	?
Cc1ccc(-c2ccnc(-n3ncc(C(=O)NCCN4CCOCC4)c3C3CC3)n2)o1	20.6µM*	-23.8%	/	/	/	/
CCc1ccc(CNC(=O)c2ccc(CSc3nc4ccncc4n3Cc3ccc(OC)cc3)cc2)cc1	23.1µM*	?	-32.6%	/	?	/
CC(C)C[C@@H](CC#N)N1CCN(Cc2ccccc2)CCC1=O	-5.6%	-4.8%	7.0%	-3.4%	-5.7%	12.0%
COCCNc1nc(Nc2ccc(C(=O)OC)cc2)c2sccc2n1	11.6µM*	16.4µM*	-30.8%	-25.2%	27.7%	?
CCOC(=O)CSc1nc2c(sc3ccc([N+](=O)[O-])cc32)c(=O)n1Cc1ccco1	?	?	3.3%	3.4%	-4.4%	5.3%
